Results taken from article PMC11006913.

Target: SHOX (Homo sapiens, UniProt O15266 103-189)
Test: PBM; 200 nM protein, PBS
Settings: dsDNA, one strand shown

Sequence of SHOX (Homo sapiens, UniProt O15266 103-189) (O15266 103-189): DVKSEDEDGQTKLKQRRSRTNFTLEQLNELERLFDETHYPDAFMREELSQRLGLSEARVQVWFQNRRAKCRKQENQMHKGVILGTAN

Sequence | binding signal
CCAGAGGC | 7.17 upbm affinity estimate (log intensity, higher = more binding, comparable within an allelic series)
TCGCGCGA | 7.38 upbm affinity estimate (log intensity, higher = more binding, comparable within an allelic series)
CCGAAGCG | 7.16 upbm affinity estimate (log intensity, higher = more binding, comparable within an allelic series)
CCGGGACG | 7.24 upbm affinity estimate (log intensity, higher = more binding, comparable within an allelic series)
GCCTGCCA | 7.25 upbm affinity estimate (log intensity, higher = more binding, comparable within an allelic series)
GGCTGGCA | 7.2 upbm affinity estimate (log intensity, higher = more binding, comparable within an allelic series)
CTCCGCCA | 7.21 upbm affinity estimate (log intensity, higher = more binding, comparable within an allelic series)
GCATGGCC | 7.2 upbm affinity estimate (log intensity, higher = more binding, comparable within an allelic series)
ATTACCTA | 9.59 upbm affinity estimate (log intensity, higher = more binding, comparable within an allelic series)
CACCGGGG | 7.32 upbm affinity estimate (log intensity, higher = more binding, comparable within an allelic series)
CCAGGGCG | 7.04 upbm affinity estimate (log intensity, higher = more binding, comparable within an allelic series)
CGGCCTCC | 6.98 upbm affinity estimate (log intensity, higher = more binding, comparable within an allelic series)
AAGGCTCC | 7.08 upbm affinity estimate (log intensity, higher = more binding, comparable within an allelic series)
CCAGTTTA | 8.2 upbm affinity estimate (log intensity, higher = more binding, comparable within an allelic series)
CCTCGGAG | 7.14 upbm affinity estimate (log intensity, higher = more binding, comparable within an allelic series)
GCCTATTA | 10.8 upbm affinity estimate (log intensity, higher = more binding, comparable within an allelic series)
CCGGCGTC | 7.01 upbm affinity estimate (log intensity, higher = more binding, comparable within an allelic series)
GGCCCAGA | 7.17 upbm affinity estimate (log intensity, higher = more binding, comparable within an allelic series)
CAACCAGC | 7.2 upbm affinity estimate (log intensity, higher = more binding, comparable within an allelic series)
CAATCTTC | 7.99 upbm affinity estimate (log intensity, higher = more binding, comparable within an allelic series)

Sequence | binding signal
CGGCCTGA | 7.33 upbm affinity estimate (log intensity, higher = more binding, comparable within an allelic series)
CTCCTCCC | 7.03 upbm affinity estimate (log intensity, higher = more binding, comparable within an allelic series)
AGCTGTCC | 7.1 upbm affinity estimate (log intensity, higher = more binding, comparable within an allelic series)
CGCAGCCG | 7.02 upbm affinity estimate (log intensity, higher = more binding, comparable within an allelic series)
ACCCGCCC | 7.27 upbm affinity estimate (log intensity, higher = more binding, comparable within an allelic series)
CCAAACGG | 7.11 upbm affinity estimate (log intensity, higher = more binding, comparable within an allelic series)
CCGGGAAA | 7.25 upbm affinity estimate (log intensity, higher = more binding, comparable within an allelic series)
AGGTCCCC | 7.19 upbm affinity estimate (log intensity, higher = more binding, comparable within an allelic series)
CCAAGGAG | 7.32 upbm affinity estimate (log intensity, higher = more binding, comparable within an allelic series)
CCAATCAC | 8.6 upbm affinity estimate (log intensity, higher = more binding, comparable within an allelic series)
CCGGGCGA | 7.31 upbm affinity estimate (log intensity, higher = more binding, comparable within an allelic series)
CCCCTTCC | 7.19 upbm affinity estimate (log intensity, higher = more binding, comparable within an allelic series)
CCGGATGC | 6.64 upbm affinity estimate (log intensity, higher = more binding, comparable within an allelic series)
CCGAGGGA | 7.05 upbm affinity estimate (log intensity, higher = more binding, comparable within an allelic series)
CCCAGCGA | 7.15 upbm affinity estimate (log intensity, higher = more binding, comparable within an allelic series)
CCTTTCCC | 7.21 upbm affinity estimate (log intensity, higher = more binding, comparable within an allelic series)
GCTAATAC | 9.1 upbm affinity estimate (log intensity, higher = more binding, comparable within an allelic series)
ACCTGAGG | 7.18 upbm affinity estimate (log intensity, higher = more binding, comparable within an allelic series)
CGGGCGTC | 7.36 upbm affinity estimate (log intensity, higher = more binding, comparable within an allelic series)

Target: SHOX (Homo sapiens, UniProt O15266 103-189, R173C)
Test: PBM; 200 nM protein, PBS
Settings: dsDNA, one strand shown

Sequence of SHOX (Homo sapiens, UniProt O15266 103-189, R173C) (O15266 103-189 R173C): as the sequence (O15266 103-189) above, with R71C counted along it

Sequence | binding signal
CCAGAGGC | 7.18 upbm affinity estimate (log intensity, higher = more binding, comparable within an allelic series)
TCGCGCGA | 7.28 upbm affinity estimate (log intensity, higher = more binding, comparable within an allelic series)
CCGAAGCG | 7.24 upbm affinity estimate (log intensity, higher = more binding, comparable within an allelic series)
CCGGGACG | 7.27 upbm affinity estimate (log intensity, higher = more binding, comparable within an allelic series)
GCCTGCCA | 7.26 upbm affinity estimate (log intensity, higher = more binding, comparable within an allelic series)
GGCTGGCA | 7.13 upbm affinity estimate (log intensity, higher = more binding, comparable within an allelic series)
CTCCGCCA | 7.21 upbm affinity estimate (log intensity, higher = more binding, comparable within an allelic series)
GCATGGCC | 7.2 upbm affinity estimate (log intensity, higher = more binding, comparable within an allelic series)
CACCGGGG | 7.13 upbm affinity estimate (log intensity, higher = more binding, comparable within an allelic series)
CCAGGGCG | 7.02 upbm affinity estimate (log intensity, higher = more binding, comparable within an allelic series)
CGGCCTCC | 7.08 upbm affinity estimate (log intensity, higher = more binding, comparable within an allelic series)
AAGGCTCC | 7.1 upbm affinity estimate (log intensity, higher = more binding, comparable within an allelic series)
CCAGTTTA | 7.55 upbm affinity estimate (log intensity, higher = more binding, comparable within an allelic series)
CCTCGGAG | 7.17 upbm affinity estimate (log intensity, higher = more binding, comparable within an allelic series)
GCCTATTA | 8.45 upbm affinity estimate (log intensity, higher = more binding, comparable within an allelic series)
CCGGCGTC | 7.17 upbm affinity estimate (log intensity, higher = more binding, comparable within an allelic series)
GGCCCAGA | 7.12 upbm affinity estimate (log intensity, higher = more binding, comparable within an allelic series)
CAACCAGC | 7.18 upbm affinity estimate (log intensity, higher = more binding, comparable within an allelic series)
CAATCTTC | 7.51 upbm affinity estimate (log intensity, higher = more binding, comparable within an allelic series)

Sequence | binding signal
CGGCCTGA | 7.17 upbm affinity estimate (log intensity, higher = more binding, comparable within an allelic series)
CTCCTCCC | 7.12 upbm affinity estimate (log intensity, higher = more binding, comparable within an allelic series)
AGCTGTCC | 7.23 upbm affinity estimate (log intensity, higher = more binding, comparable within an allelic series)
CGCAGCCG | 7.12 upbm affinity estimate (log intensity, higher = more binding, comparable within an allelic series)
ACCCGCCC | 7.22 upbm affinity estimate (log intensity, higher = more binding, comparable within an allelic series)
CCAAACGG | 7.21 upbm affinity estimate (log intensity, higher = more binding, comparable within an allelic series)
CCGGGAAA | 7.26 upbm affinity estimate (log intensity, higher = more binding, comparable within an allelic series)
AGGTCCCC | 7.17 upbm affinity estimate (log intensity, higher = more binding, comparable within an allelic series)
CCAAGGAG | 7.21 upbm affinity estimate (log intensity, higher = more binding, comparable within an allelic series)
CCAATCAC | 7.61 upbm affinity estimate (log intensity, higher = more binding, comparable within an allelic series)
CCGGGCGA | 7.22 upbm affinity estimate (log intensity, higher = more binding, comparable within an allelic series)
CCCCTTCC | 7.03 upbm affinity estimate (log intensity, higher = more binding, comparable within an allelic series)
CCGGATGC | 7.08 upbm affinity estimate (log intensity, higher = more binding, comparable within an allelic series)
CCGAGGGA | 7.2 upbm affinity estimate (log intensity, higher = more binding, comparable within an allelic series)
CCCAGCGA | 7.2 upbm affinity estimate (log intensity, higher = more binding, comparable within an allelic series)
CCTTTCCC | 7.11 upbm affinity estimate (log intensity, higher = more binding, comparable within an allelic series)
ACCTGAGG | 7.27 upbm affinity estimate (log intensity, higher = more binding, comparable within an allelic series)
CGGGCGTC | 7.21 upbm affinity estimate (log intensity, higher = more binding, comparable within an allelic series)

Target: PROP1 (Homo sapiens, UniProt O75360 56-141)
Test: PBM; 200 nM protein, PBS
Settings: dsDNA, one strand shown

Sequence of PROP1 (O75360 56-141): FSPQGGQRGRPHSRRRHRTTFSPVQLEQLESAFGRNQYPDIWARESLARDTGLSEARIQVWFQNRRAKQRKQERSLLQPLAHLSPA

Sequence | binding signal
CACCGGGG | 6.79 upbm affinity estimate (log intensity, higher = more binding, comparable within an allelic series)
CCAGGGCG | 6.67 upbm affinity estimate (log intensity, higher = more binding, comparable within an allelic series)
CCTTTCCC | 6.78 upbm affinity estimate (log intensity, higher = more binding, comparable within an allelic series)
